Test results taken from PubChem BioAssay AID524 (The Scripps Research Institute Molecular Screening Center, 2006).
The campaign covered roughly 65,000 compounds. About 95 (0.1%) were called active. What follows is part of a selection rich in actives, with near analogues and random picks from the rest. Unmarked numbers belong to inactive results.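 Rule for the calls: active = inhibition above the screen-wide mean inhibition plus 3 SD (cut at about 21% in these data); inactive = the rest.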

Biological target: cAMP-dependent protein kinase catalytic subunit alpha (Homo sapiens) (UniProt P17612)
Experiment: inhibitors of human PKA kinase activity, primary screen, biochemical, ATP-depletion luminescence, Kemptide substrate (AID 524)
Conditions: PKA Kemptide phosphorylation, Kinase-Glo ATP luminescence; at 6 µM; hits give high values

| Compound | inhibition |
| --- | --- |
| CC1=NC2(CCCc3c2no[n+]3[O-])N(O)C1(C)C (stereo not drawn) | -8% |
| Cc1cc(C)c2nc(SCCC#N)nc(C)c2c1 | 5.1% |
| Cc1nnc(SCC(=O)NCc2cccs2)[nH]c1=O | 12.3% |
| CC(C)(C)NC(=O)C(c1ccco1)N(Cc1ccc2c(c1)OCO2)C(=O)Cn1nnc2ccccc21 (stereo not drawn) | -2.7% |
| CN(C(=O)c1ccccn1)c1nnc(-c2ccccn2)s1 | -0.9% |
| COC(=O)c1ccc(NC(=O)c2ccco2)cc1 | -3.7% |
| COc1cc2[nH]c(=S)n(CCN3CCCCC3C)c(=O)c2cc1OC (stereo not drawn) | -5% |
| O=C(C1CC1)N1CCN=C1SCc1ccc(Cl)cc1 | 6.8% |
| Cc1cccc(OCc2nnc(SCc3nc4cc(C(F)(F)F)ccc4c(=O)[nH]3)o2)c1 | 3.4% |
| O=S(=O)(Nc1nccs1)c1ccc2c(c1)OCCO2 | 6.4% |
| O=C(O)Cc1ccc(NC(=O)C2CCCCC2C(=O)O)cc1 (stereo not drawn) | 9.2% |
| O=C(Nc1cccnc1)c1noc2c1CCCCC2 | -2.8% |
| O=C(CSc1nnc(-c2ccoc2)o1)N1CCOCC1 | -16.1% |
| Cc1cc(NC(=O)c2cccc(N3C(=O)CCC3=O)c2)no1 | -4% |
| O/N=C(\c1ccc2c(c1)OCCO2)C1CCCCC1 | -0.4% |
| O=C(CSc1nc2ncccc2[nH]1)Nc1ccc2c(c1)OCCO2 | -9.5% |
| CCOc1ccccc1Oc1cn[nH]c1-c1ccc(OC)cc1O | -1.5% |
| CCCOc1ccc(Cn2c(O)cc(=O)[nH]c2=O)cc1 | 7.5% |
| Cc1ccc2c(c1)sc1ncc(NC(=O)c3ccccc3)c(=O)n12 | -1.3% |
| Nc1nc(SCCOc2ccccc2)n[nH]1 | 11.5% |
| CC(C)C(=O)Nc1c(C(=O)c2ccc(F)cc2)oc2ccccc12 | 2.9% |
| CCn1c(=O)cc(OCC(=O)NCCCN2CCN(c3cccc(Cl)c3)CC2)c2ccccc21 | 9.2% |
| O=C(O)COc1nsnc1N1CCOCC1 | -0.4% |
| COc1cccc(Nc2nnc(SCC(=O)N3CC(C)OC(C)C3)s2)c1 (stereo not drawn) | 6% |
| COc1ccc(CN2CC(C(=O)NCCN3CCN(c4ccccc4F)CC3)CC2=O)cc1 (stereo not drawn) | -0.3% |

| Compound | inhibition |
| --- | --- |
| CCCCNc1nc2c(c(=O)[nH]c(=O)n2C)n1CCOc1ccccc1 | -1.2% |
| CC(C)CNS(=O)(=O)c1ccc(OCC(=O)Nc2ccc3c(c2)OCO3)c(Cl)c1 | 4.9% |
| CCN(c1ccccc1)S(=O)(=O)c1ccc(N)cc1 | 9% |
| CC1(C)Cc2cccc(OCC(=O)Nc3nccs3)c2O1 | 9.4% |
| N#Cc1nc(COc2ccc(Cl)cc2)oc1N1CCCC1 | -3% |
| COc1ccc(NC(=O)c2c(C)oc3c2CCCC3)cc1 | 4.6% |
| O=C(Oc1ccccc1)c1ccc2nccnc2c1 | 18.8% |
| CCCCCN(C(=O)NC(=O)Nc1ccccc1OC)S(C)(=O)=O | 8.1% |
| Cc1ccc(-n2nc3c(c2NC(=O)CCC2CCCCC2)CS(=O)C3)cc1 (stereo not drawn) | -4.5% |
| O=C(NCc1ccc2c(c1)OCO2)c1cc2c(s1)CS(=O)(=O)C2 | 5.5% |
| O=C(Nc1nc2cc3c(cc2s1)OCCO3)c1cccc(S(=O)(=O)N2CCOCC2)c1 | 6.2% |
| CN(CCc1ccccn1)S(=O)(=O)c1ccc2c3c(cccc13)C(=O)N2 | 4.5% |
| CC(=O)Nc1ccc(-c2cn3cccnc3n2)cc1 | 3.9% |
| O=C(NCCCNCc1ccccc1)c1ccc(/C=N/O)nc1 | 9.9% |
| O=C(NCC1CCCO1)C(C(=O)c1ccccc1)n1cc(Cl)ccc1=O (stereo not drawn) | 1.8% |
| O=C(CN1CCN(C2CCCCC2)CC1)Nc1ccccc1N1CCCCC1 | 1.9% |
| Cn1c(=NC(=O)c2cnccn2)sc2ccccc21 | 5% |
| CCOC(=O)C(CC)Sc1ncnc2c1nnn2-c1ccc(F)cc1 (stereo not drawn) | 11.3% |
| CCn1ncc(C2=NOC(C(=O)N3CCN(c4ccccc4)CC3)C2)c1C (stereo not drawn) | 11.5% |
| Cc1ccc2c(c1)C(O)(CC(=O)c1cccnc1)C(=O)N2 (stereo not drawn) | 6% |
| CCOc1ccc(NC(=O)N(CCC(C)C)C(C)c2ccco2)cc1 (stereo not drawn) | 4.9% |
| O=S(=O)(NCc1cccnc1)c1ccc(Br)s1 | -2.9% |
| Cc1cccc(-n2c(Cc3cc(=O)[nH]c(=O)[nH]3)nnc2SC(C)C)c1 | -8.8% |
| c1ccc(CCn2nnnc2CN2CCN(C3CCCC3)CC2)cc1 | -3.2% |
| Cc1cc(C(=O)CC#N)c(C)n1CC(F)(F)F | 6% |

| Compound | inhibition |
| --- | --- |
| CN1CCCc2cc(C#N)c(=O)[nH]c21 | 11.8% |
| N#Cc1ccc(COC(=O)Cn2nnc(-c3ccccc3)n2)cc1 | 10.9% |
| Cc1ccc(S(=O)(=O)N2CCC(C(=O)N[C@@H](C)C(=O)NCc3ccccc3)CC2)cc1 | 1.2% |
| CC(C)Cc1ccc(S(=O)(=O)N2CCN(C(=O)c3ccco3)CC2)cc1 | 7% |
| Cc1cc(/C=N/n2cnnc2)c(C)n1-c1cccc(C(=O)O)c1 | 7.1% |
| Cc1ccn2cc(C(=O)NC3CCN(Cc4ccccc4)CC3)nc2c1 | 4.5% |
| Fc1ccccc1OCCCCn1cncn1 | 2.8% |
| COc1cc(C2C3C(=O)N(c4ccccc4)C(=O)C3ON2c2ccccc2)ccc1O (stereo not drawn) | 4.7% |
| Cc1nc(NC(=O)C23CCC(C)(C(=O)O2)C3(C)C)sc1C (stereo not drawn) | 1.8% |
| COc1ccc2[nH]c(=O)c(CN(CC3CCCO3)C(=O)Nc3ccccc3)cc2c1 (stereo not drawn) | -4.5% |
| Cc1cc(C)c(C#N)c(SCc2ccc3c(c2)OCO3)n1 | 7.3% |
| Cc1ccc(Cc2cncc(O)c2)cc1S(=O)(=O)O | -3.1% |
| CN(C(=O)COc1ccccc1)c1nnc(-c2ccncc2)s1 | 29.1% (active) |
| CCN(CC)CCN1C(=O)C(=O)/C(=C(/O)c2ccccc2)C1c1ccccc1F (stereo not drawn) | -5.4% |
| COc1ccc(OC)c2[nH]c(=O)c(CCNC(=O)C(C)(C)C)cc12 | 2.9% |
| CCOc1ccc(C(=O)Nc2cc(OC)ccc2OC)cc1 | -1.4% |
| COc1cccc(-n2cc(C(=O)O)c3ccccc3c2=O)c1 | 12.3% |
| Cn1c(=O)[nH]c(=O)c2c1nc(CN1CCN(c3ccccc3F)CC1)n2CCc1ccccc1 | 1.4% |
| CC(=O)Nc1cccc(NC(=O)c2c(-c3ccccc3)noc2C)c1 | -5.3% |
| CCOc1ccc(NC(=O)CSc2nc3c(c(=O)n2-c2ccccc2OC)SCC3)cc1 | -2.3% |
| O=C(Cn1nnc(-c2ccc(CN3CCOCC3)cc2)n1)NC1CCCCC1 | 10.1% |
| Cc1cc(C)cc(NC(=O)N2CCC(NC(=O)c3ccc(F)cc3)CC2)c1 | 5.9% |
| COc1cccc2cc(C(C)N(CCCN3CCOCC3)C(=O)Nc3ccc(Cl)cc3)oc12 (stereo not drawn) | 0.5% |
| O=C(CSc1nnc(-c2ccccn2)n1-c1ccccc1)Nc1ccc2c(c1)OCO2 | 5.1% |
| CCOC(=O)C1=C(C)NC(=O)N(C(C)=O)C1c1ccc(Cl)cc1 (stereo not drawn) | 9.6% |

| Compound | inhibition |
| --- | --- |
| Cc1noc(C)c1C(=O)OCC(=O)/C=C1\N(C)c2ccccc2C1(C)C | 6.8% |
| CN1C(=O)CC(N2CCN(c3ccccn3)CC2)C1=O (stereo not drawn) | 0.2% |
| C=CCNC(=O)C12CC3CC(C1)CC(C(=O)NCC=C)(C3)C2 | -3.4% |
| CN1CCc2c(sc3c2c(NCc2ccco2)nc2nnnn23)C1 | 4.3% |
| Cc1nc(SC(C)C)[nH]c(=O)c1Cc1ccccc1 | 5.4% |
| CCOC(=O)c1c(NC(=O)CSc2nnc(C)c(=O)[nH]2)sc2c1CCC2 | 0.8% |
| COc1ccc2nc(NC(=O)c3ccc(Br)s3)sc2c1 | -4.9% |
| Cc1cccc(CC(=O)Nc2c3c(nn2-c2cccc(Cl)c2)CS(=O)C3)c1 (stereo not drawn) | 9.5% |
| O=c1c2ccccc2[nH]c(=S)n1CCN1CCC(=C(c2ccc(F)cc2)c2ccc(F)cc2)CC1 | -4.7% |
| Cc1ccccc1-n1c(SCC(=O)NCc2cccs2)nnc1-c1ccncc1 | 11.7% |
| COc1ccc(-c2cc3ccc(OCc4nn[nH]n4)cc3oc2=O)cc1 | 6.3% |
| CCOC(=O)c1sc(NC(=O)CSc2nnc(-c3ccco3)o2)c(C(=O)OCC)c1C | -4.6% |
| COc1cc2[nH]c(=S)n(Cc3ccc(C)o3)c(=O)c2cc1OC | 1.2% |
| O=C(Nc1ccc(S(=O)(=O)N2CCCC2)cc1Cl)C1=COCCO1 | -4.1% |
| CC1=Nn2c(nnc2-c2ccccc2)SC1 | 4.2% |
| CC(NC(=O)c1ccc(Cl)cc1)C(=O)N1CCCCC1 (stereo not drawn) | 8.7% |
| O=S(=O)(NCc1ccc2c(c1)OCO2)c1cccc2nsnc12 | 5.1% |
| COc1ccc(C2/C(=C(/O)c3ccc(OC(C)C)cc3)C(=O)C(=O)N2CCCN2CCOCC2)cc1 (stereo not drawn) | 3.6% |
| Cc1nc(N2CCN(c3ncccn3)CC2)c2oc3ccccc3c2n1 | 8.8% |
| CC1(C)C2CCC1(C)C(OC(=O)CCn1ccnc1)C2 (stereo not drawn) | 7.3% |
| COCCNC(=S)c1ccc(OC)cc1 | 5.8% |
| COCCCNC(=O)c1ccc(CNS(=O)(=O)c2ccc(NC(C)=O)cc2)cc1 | -2.5% |
| Cc1cc(C)cc(NC(=O)C2CCN(c3nc(C)cc(C)n3)CC2)c1 | 6.7% |
